Assay [1] concerns the target T1, Serine/threonine-protein kinase TBK1 (Homo sapiens) (UniProt Q9UHD2).
T1 sequence (whole entry): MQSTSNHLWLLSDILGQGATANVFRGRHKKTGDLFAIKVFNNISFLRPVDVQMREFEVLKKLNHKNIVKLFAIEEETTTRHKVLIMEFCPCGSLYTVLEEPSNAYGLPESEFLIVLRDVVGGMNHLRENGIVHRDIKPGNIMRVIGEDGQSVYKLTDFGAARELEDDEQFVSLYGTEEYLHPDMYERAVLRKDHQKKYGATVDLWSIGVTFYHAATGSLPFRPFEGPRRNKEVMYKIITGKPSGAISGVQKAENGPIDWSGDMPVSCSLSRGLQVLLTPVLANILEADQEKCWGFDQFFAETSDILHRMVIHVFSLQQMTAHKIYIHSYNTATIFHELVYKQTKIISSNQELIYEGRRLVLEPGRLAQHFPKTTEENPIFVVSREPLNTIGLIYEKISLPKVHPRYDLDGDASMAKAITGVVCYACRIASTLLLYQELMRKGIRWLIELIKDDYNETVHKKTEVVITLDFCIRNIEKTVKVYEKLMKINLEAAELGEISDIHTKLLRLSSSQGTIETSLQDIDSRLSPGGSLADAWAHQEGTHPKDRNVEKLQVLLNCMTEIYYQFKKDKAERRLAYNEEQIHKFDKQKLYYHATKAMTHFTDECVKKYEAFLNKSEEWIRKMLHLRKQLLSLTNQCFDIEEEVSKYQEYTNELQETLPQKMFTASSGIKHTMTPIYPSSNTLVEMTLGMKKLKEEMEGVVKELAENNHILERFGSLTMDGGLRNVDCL
Particulars: at 10 µM.

The target of assay [2] is T2, TGF-beta receptor type-1 (Homo sapiens) (UniProt P36897).
T2 sequence (whole entry): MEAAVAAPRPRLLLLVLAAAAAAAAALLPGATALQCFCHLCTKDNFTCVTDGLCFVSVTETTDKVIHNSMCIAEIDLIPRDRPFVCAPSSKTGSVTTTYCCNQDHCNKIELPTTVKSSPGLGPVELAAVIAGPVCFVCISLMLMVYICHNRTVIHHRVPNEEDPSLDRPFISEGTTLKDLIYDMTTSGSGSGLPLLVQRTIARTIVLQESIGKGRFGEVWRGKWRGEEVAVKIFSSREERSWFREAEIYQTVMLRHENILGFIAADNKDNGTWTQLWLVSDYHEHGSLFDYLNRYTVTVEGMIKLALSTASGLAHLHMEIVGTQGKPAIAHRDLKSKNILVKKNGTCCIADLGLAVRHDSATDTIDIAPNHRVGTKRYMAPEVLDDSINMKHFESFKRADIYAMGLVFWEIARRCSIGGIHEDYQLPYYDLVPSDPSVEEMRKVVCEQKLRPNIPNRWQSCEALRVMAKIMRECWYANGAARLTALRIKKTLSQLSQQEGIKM
Particulars: at 1 µM.

In assay [3] the target is T2, TGF-beta receptor type-1 (Homo sapiens). The conditions noted are these: at 10 µM.
Assay [4] deals with Insulin-like growth factor 1 receptor (Homo sapiens) (UniProt P08069). The conditions noted are these: at 1 µM.
Sequence of Insulin-like growth factor 1 receptor (Homo sapiens) (P08069 31-736 limits assumed): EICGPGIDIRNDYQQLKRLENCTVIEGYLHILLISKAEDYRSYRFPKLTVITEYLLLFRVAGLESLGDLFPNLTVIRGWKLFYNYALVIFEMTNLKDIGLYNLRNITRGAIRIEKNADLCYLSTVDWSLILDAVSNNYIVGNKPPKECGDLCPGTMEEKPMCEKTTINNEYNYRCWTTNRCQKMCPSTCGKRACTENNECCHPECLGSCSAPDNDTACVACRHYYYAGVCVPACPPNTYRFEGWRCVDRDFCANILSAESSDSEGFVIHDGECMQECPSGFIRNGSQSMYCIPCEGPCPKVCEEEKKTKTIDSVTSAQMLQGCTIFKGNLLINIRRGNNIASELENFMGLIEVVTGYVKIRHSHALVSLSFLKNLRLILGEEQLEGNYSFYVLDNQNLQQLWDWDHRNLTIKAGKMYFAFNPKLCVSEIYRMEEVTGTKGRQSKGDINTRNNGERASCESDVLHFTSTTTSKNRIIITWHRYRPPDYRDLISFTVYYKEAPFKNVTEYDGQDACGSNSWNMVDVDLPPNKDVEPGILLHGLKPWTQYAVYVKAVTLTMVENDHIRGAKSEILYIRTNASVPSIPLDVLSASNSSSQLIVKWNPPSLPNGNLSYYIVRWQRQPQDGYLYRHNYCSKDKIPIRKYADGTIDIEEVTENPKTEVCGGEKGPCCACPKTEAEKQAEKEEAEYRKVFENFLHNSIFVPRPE
Sequence of Insulin-like growth factor 1 receptor (Homo sapiens) (P08069 741-1367 limits assumed): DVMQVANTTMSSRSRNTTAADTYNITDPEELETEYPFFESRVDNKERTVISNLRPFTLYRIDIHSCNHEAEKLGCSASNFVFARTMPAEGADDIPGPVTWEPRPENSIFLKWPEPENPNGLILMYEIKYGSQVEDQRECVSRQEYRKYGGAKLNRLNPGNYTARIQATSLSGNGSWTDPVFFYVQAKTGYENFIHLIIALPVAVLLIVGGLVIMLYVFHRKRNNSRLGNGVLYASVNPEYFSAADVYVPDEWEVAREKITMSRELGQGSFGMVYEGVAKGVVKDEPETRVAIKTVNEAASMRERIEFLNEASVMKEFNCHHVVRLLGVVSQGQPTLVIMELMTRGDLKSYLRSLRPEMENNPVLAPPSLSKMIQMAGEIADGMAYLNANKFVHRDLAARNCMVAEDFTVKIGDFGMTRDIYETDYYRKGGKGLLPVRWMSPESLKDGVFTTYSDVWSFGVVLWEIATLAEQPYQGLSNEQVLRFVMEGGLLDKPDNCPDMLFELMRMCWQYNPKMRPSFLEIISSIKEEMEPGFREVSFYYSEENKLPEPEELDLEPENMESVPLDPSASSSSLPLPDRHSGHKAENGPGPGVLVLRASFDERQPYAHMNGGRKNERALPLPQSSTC
The target is the same in assay [5]. Particulars: at 10 µM.
In assay [6] the target is T3, Inhibitor of nuclear factor kappa-B kinase subunit alpha (Homo sapiens) (UniProt O15111).
T3 sequence (whole entry): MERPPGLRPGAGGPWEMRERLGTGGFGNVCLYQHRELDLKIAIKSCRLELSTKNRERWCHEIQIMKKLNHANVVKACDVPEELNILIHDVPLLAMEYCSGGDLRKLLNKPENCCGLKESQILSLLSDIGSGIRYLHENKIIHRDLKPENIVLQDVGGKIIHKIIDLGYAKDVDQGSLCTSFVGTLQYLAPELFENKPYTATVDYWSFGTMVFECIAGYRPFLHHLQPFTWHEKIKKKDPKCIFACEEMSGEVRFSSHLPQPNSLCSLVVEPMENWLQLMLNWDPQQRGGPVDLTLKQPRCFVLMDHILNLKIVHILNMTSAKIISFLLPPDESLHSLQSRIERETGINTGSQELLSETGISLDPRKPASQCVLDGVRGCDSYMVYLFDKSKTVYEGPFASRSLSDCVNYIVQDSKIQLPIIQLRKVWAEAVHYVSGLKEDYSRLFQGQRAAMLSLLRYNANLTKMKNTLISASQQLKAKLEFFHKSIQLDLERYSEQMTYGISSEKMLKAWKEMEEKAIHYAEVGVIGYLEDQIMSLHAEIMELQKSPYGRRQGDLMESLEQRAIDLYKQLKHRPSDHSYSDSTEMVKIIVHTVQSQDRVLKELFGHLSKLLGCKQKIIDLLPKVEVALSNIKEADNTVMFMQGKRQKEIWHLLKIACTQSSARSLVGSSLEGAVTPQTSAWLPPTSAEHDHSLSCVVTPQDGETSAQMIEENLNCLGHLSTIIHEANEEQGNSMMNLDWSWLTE
The conditions noted are these: at 1 µM.

For assay [7], the target named is T3, Inhibitor of nuclear factor kappa-B kinase subunit alpha (Homo sapiens). The conditions noted are these: at 10 µM.
Assay [8] concerns the target T4, Inhibitor of nuclear factor kappa-B kinase subunit beta (Homo sapiens) (UniProt O14920).
T4 sequence (whole entry): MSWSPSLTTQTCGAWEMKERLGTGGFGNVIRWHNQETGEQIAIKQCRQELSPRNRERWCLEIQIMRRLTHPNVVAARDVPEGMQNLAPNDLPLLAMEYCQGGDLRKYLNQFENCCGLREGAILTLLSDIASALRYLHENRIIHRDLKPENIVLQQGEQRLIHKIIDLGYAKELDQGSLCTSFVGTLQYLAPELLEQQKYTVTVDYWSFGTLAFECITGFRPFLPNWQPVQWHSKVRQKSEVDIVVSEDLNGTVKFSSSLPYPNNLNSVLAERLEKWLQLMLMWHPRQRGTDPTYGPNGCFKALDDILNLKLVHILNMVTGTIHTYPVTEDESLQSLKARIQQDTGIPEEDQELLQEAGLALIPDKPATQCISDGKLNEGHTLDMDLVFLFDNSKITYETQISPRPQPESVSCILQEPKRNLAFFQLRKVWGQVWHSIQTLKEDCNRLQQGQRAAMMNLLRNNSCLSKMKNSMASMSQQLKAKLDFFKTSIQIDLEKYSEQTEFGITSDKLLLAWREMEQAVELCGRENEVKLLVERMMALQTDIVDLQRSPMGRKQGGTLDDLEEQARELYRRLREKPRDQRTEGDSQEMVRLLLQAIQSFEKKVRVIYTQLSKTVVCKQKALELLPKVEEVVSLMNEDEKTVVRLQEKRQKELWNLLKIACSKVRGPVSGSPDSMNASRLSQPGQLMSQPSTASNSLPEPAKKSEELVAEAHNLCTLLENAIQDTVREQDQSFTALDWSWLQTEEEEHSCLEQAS
The conditions noted are these: at 1 µM.

The target in assay [9] is T4, Inhibitor of nuclear factor kappa-B kinase subunit beta (Homo sapiens). Particulars: at 10 µM.
Assay [10] concerns the target Insulin receptor (Homo sapiens) (UniProt P06213). The conditions noted are these: at 1 µM.

One may read the residual activity as the signal under treatment as a percentage of the control signal.

Sequence of Insulin receptor (Homo sapiens) (P06213 28-758 limits assumed): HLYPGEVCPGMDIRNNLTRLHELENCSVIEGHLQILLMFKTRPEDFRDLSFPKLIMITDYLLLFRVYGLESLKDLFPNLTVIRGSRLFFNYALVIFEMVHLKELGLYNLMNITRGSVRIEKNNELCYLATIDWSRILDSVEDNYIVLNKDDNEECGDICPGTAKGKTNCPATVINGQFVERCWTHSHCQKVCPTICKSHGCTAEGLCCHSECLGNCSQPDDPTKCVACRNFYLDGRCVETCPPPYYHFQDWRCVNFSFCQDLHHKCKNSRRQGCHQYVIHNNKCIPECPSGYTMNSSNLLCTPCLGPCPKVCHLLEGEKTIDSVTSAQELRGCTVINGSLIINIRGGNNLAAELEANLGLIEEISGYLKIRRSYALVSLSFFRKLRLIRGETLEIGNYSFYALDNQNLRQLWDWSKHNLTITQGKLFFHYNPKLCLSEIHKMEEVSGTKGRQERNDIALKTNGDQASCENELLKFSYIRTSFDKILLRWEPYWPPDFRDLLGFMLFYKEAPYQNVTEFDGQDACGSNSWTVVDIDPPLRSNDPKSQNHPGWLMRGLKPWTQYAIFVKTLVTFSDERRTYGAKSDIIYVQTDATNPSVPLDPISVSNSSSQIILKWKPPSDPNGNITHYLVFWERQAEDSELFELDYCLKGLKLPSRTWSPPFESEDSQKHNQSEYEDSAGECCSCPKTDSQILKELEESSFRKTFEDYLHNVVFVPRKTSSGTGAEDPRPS
Sequence of Insulin receptor (Homo sapiens) (P06213 763-1382 limits assumed): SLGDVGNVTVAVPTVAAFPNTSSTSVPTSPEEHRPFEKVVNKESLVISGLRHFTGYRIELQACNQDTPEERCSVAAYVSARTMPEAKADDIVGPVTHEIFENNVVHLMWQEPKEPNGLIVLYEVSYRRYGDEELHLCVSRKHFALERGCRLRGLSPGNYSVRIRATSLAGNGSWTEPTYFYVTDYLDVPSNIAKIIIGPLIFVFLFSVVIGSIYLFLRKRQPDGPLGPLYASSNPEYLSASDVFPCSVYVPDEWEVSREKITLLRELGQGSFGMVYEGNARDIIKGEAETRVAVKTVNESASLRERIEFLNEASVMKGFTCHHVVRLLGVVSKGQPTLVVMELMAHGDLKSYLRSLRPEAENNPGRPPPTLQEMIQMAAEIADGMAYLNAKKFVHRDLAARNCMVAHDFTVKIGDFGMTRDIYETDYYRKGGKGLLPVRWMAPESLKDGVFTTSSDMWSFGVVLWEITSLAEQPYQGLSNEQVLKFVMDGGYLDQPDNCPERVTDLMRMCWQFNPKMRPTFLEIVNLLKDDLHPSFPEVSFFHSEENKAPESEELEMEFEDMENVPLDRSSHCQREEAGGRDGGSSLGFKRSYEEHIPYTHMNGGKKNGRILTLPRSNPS

Consider `O=c1c2ccccc2[nH]c(=S)n1CCN1CCC(=C(c2ccc(F)cc2)c2ccc(F)cc2)CC1`, for which the residual activity in [1] is 68%; in assay [2] it was 95%; in [3] it was 80%; in [4], 112%; in assay [5] it was 93%; in assay [6], 87%. The residual activity in [7] is 128%; in assay [8], 114%; in assay [9], 105%; in assay [10] it was 109%.

The record behind these values is ChEMBL document CHEMBL2218924, “A broad activity screen in support of a chemogenomic map for kinase signalling research and drug discovery” (Biochem J, 2013).
